Most compounds without a hit are left out; they make up all but 11% or so of the library.
hNpr1 antagonist = antagonists of human natriuretic peptide receptor Npr1. 1.6% of 76,000 active. Potency, µM (series often up to 46.3 µM), actives largely listed as inhibitors. HEK293 hNpr1 GloSensor cGMP, ANP-stimulated luminescence. P16066; calls by dose curve; also: nearly all actives have a fitted effect of over 60% in size
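HEK293 cells stably expressing human Npr1 and cGMP GloSensor pGS-40F, loaded 2 h with 2% GloSensor reagent, given compound 30 min at room temperature. Luminescence read before and 20 min after 0.1 nM hNppA.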
3T3 cytotox = cytotoxic compounds in NIH 3T3 cells; NIH 3T3 viability, CellTiter-Glo ATP luminescence, 48-72 h; Potency, µM (top dose mostly 96.7 µM), hits mostly inhibitors; 4.3% of 94,000 active; AID 1345082; also: nearly all actives have a fitted effect of over 55% in size
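ATP-dependent luminescence (CellTiter-Glo) served as the viability signal for NIH 3T3 cells treated with compound for 48 or 72 hr at 37 °C.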
Luciferase inh = inhibitors of firefly (Photinus pyralis) luciferase; P08659; purified P. pyralis luciferase, luminescence, biochemical; Potency, µM (doses to about 115 µM), hits mostly inhibitors; 2.5% of 76,000 active; AID 1347043; also: nearly all actives have a fitted effect of over 65% in size
Target sequence (P08659 whole entry, looked up): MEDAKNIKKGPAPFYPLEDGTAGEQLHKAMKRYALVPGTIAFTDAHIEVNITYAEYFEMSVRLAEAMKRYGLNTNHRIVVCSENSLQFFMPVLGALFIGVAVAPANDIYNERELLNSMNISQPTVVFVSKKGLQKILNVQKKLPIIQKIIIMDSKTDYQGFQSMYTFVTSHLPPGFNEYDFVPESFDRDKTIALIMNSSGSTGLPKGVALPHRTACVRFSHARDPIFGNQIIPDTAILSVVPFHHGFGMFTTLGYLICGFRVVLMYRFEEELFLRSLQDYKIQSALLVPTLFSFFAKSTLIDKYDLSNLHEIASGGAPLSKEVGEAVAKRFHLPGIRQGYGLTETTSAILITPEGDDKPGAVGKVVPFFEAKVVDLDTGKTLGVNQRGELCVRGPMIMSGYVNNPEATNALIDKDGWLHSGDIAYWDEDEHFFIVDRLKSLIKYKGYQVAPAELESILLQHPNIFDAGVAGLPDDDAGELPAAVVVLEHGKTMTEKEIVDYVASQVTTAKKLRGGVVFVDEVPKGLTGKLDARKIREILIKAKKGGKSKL
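Cell-free enzyme assay, 10nM P. pyralis luciferase, luciferin and ATP each at 10uM. Inhibition profiled over a 6-point titration, read as luminescence.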
HEK293 tox = kills HEK 293 cells; HEK 293 viability, ATP luminescence (CellTiter-Glo), 48-72 h; Potency, µM (highest dose often 115 µM), most hits filed as inhibitors; 6.6% of 94,000 active; also: nearly all actives have a fitted effect of over 60% in size
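CellTiter-Glo luminescence (cellular ATP) was read after 48 or 72 hr of compound exposure at 37 degree Celsius. Cells were HEK 293 plated at 250 cells/well.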
Each line names hits and unclear results; the compound was inactive in the other large screens. Unless noted, calls follow the shape of the dose curve; as a rule, active = well fitted curve in the direction sought with a large enough effect; inconclusive = small, poorly fitted or top-dose-only effect, or another doubt; inactive = no such curve, though single readings can be large; an effect the other way counts as inactive or inconclusive.

CCCNc1cc(N2CCC(CCC(=O)N3CCN(c4cccc(C)c4)CC3)CC2)ncn1	hNpr1 antagonist inconclusive, 3T3 cytotox inconclusive, Luciferase inh inconclusive, HEK293 tox 20µM
CC1=C[C@@H](CNC(=O)c2ccncc2)[C@H](C(C)C)C[C@H]1CC(=O)N1CCCC1	Luciferase inh inconclusive
COc1ccc(NC(=O)Cc2c[nH]c3ncc(-c4cnn(C)c4)cc23)cn1	3T3 cytotox 50µM
CCCNc1cc(N2CCC(CCC(=O)Nc3cccc(C)c3)CC2)ncn1	Luciferase inh 20µM
O=c1cc(-c2ccccn2)oc2c(NC3CCOCC3)nccc12	3T3 cytotox 14µM
COc1cccc(-c2ccc(CN3CCCC(NC(=O)c4ccccc4Cl)C3)cc2)c1 (centres undefined)	3T3 cytotox 28µM, HEK293 tox 20µM (no result: hNpr1 antagonist, Luciferase inh)
CN(C)C(=O)CN1C(=O)CO[C@H](c2ccc(NC(=O)c3ccc(C(F)(F)F)cc3)cc2)[C@H]1CO	Luciferase inh inconclusive
Cc1cccc(NC(=O)N2CCC(c3cc(-c4cccc(C)c4)n[nH]3)CC2)c1	3T3 cytotox inconclusive, HEK293 tox inconclusive
CCN(Cc1ccncc1)C(=O)c1cc(-c2cnn(CC)c2)nc2cc(C)ccc12	3T3 cytotox 2.8µM, Luciferase inh inconclusive, HEK293 tox inconclusive
COc1cccc(-c2cc(C3CCN(C(=O)Nc4cccc(SC)c4)CC3)[nH]n2)c1	3T3 cytotox 45µM, HEK293 tox inconclusive
CC(C)C[C@@H]1N[C@H](C(=O)NCc2ccc(F)cc2)Cc2c[nH]c3cccc1c23	3T3 cytotox 40µM, HEK293 tox 28µM
COCC1CN(C2CCC2)CC12CCN(Cc1cccc(OC)c1OC)CC2 (centres undefined)	3T3 cytotox inconclusive, HEK293 tox 44.7µM
CCn1nccc1C(=O)N1CC(Oc2ccc(-c3nc(-c4ccccc4)no3)cc2)C1	hNpr1 antagonist 4.47µM, 3T3 cytotox inconclusive, Luciferase inh inconclusive, HEK293 tox 11.2µM
CN1C(=O)C2(CCN(Cc3ccccc3)C2)c2ccccc21 (centres undefined)	3T3 cytotox inconclusive, HEK293 tox 100µM
O=C1CC2(CCN(C(=O)c3ccc4c(c3)OCO4)CC2)Oc2ccccc21	3T3 cytotox inconclusive, HEK293 tox inconclusive
Cc1nn(-c2ccccc2)c2c1C(C1CC1)N(C1CN(C(=O)Cc3cccc(Cl)c3)C1)C2=O (centres undefined)	3T3 cytotox inconclusive, HEK293 tox 25µM (no result: hNpr1 antagonist, Luciferase inh)
CC1=C[C@@H](CNC(=O)c2ccncc2)[C@H](C(C)C)C[C@H]1CC(=O)N1CCN(C)CC1	Luciferase inh 20µM
O=C(Nc1cccc(Cl)c1)c1ccc2oc(-c3ccncc3)nc2c1	HEK293 tox inconclusive (no result: hNpr1 antagonist, Luciferase inh)
COc1ccc(C(=O)N2CCC(Oc3ccc(-c4noc(C(C)C)n4)cc3)C2)cc1 (centres undefined)	hNpr1 antagonist inconclusive, 3T3 cytotox inconclusive, HEK293 tox 40µM
CC(=O)Nc1ccc([S+](=O)([O-])NC2CCN(CCn3nc4n(c3=O)CCCC4)C2)cc1 (centres undefined)	none (no result: hNpr1 antagonist, Luciferase inh)
Cc1csc(NC(=O)c2cnc3c(c2)N(C(=O)CCc2ccccc2)CCC3)n1	3T3 cytotox 89µM, HEK293 tox inconclusive
O=C(CC1CCOCC1)NCc1ccc(OC(F)(F)F)cc1	HEK293 tox inconclusive
COc1ccc2c(C)c(C(=O)N3CCOC(c4ccc(F)cc4)C3)oc2c1 (centres undefined)	3T3 cytotox inconclusive, HEK293 tox inconclusive
CN1CCN(c2ccc(-c3cc4c(ccn4C)c(C(=O)NCc4cccnc4)n3)cc2)CC1	3T3 cytotox inconclusive, Luciferase inh inconclusive, HEK293 tox 28.2µM
CC1(Cc2ccc3c(c2)OCO3)CCCN(CC(=O)NCc2ccco2)C1 (centres undefined)	hNpr1 antagonist inconclusive, HEK293 tox 45µM
Cc1cc(C)n(CCc2c(-c3ccccc3)ncn2CCCc2cccnc2)n1	3T3 cytotox 50µM
COc1ccc(C)cc1NC(=O)COc1ccc(-c2nnc3n2CCCC3)cc1	3T3 cytotox inconclusive, HEK293 tox inconclusive
O=C(C1CCCC1)N1CC2(CCCN2Cc2cccnc2)Cc2ccccc21 (centres undefined)	HEK293 tox inconclusive (no result: hNpr1 antagonist, Luciferase inh)
Cc1nnc2ccc(N3CCN(C(=O)Cc4ccc(C(F)(F)F)cc4)CC3)nn12	HEK293 tox inconclusive (no result: hNpr1 antagonist, Luciferase inh)
COc1ccc(-c2noc(-c3nc(C)no3)n2)cc1	none
Cc1ccc(-c2cn3cc(C(=O)NC4CCCCCC4)nc3s2)cc1	none (no result: hNpr1 antagonist, Luciferase inh)
COc1cccc(CN2CCOC3(CCN(Cc4ccc(Cl)cc4)CC3)C2=O)c1	hNpr1 antagonist inconclusive, 3T3 cytotox inconclusive, HEK293 tox inconclusive
